This passage reports composite z-score and z-score results from PubChem BioAssay.

Assay [1] is described as follows: binders of probe aFSTL3 on microarray, primary screen, stem cell growth factor project, biochemical, small-molecule microarray, fluorescence 635/667 (AID 1064).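 Further: measures binding of the biotinylated anti-FSTL3 antibody to printed compounds.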 The conditions noted are these: higher = more signal.
The nature of assay [2]: binders from COS7 lysate, DM2A8 probe, primary screen, torsin A project, cell lysate, small-molecule microarray, fluorescence 635/667 (AID 1065). The conditions noted are these: higher = more signal, COS7 lysate expressing mutant human TOR1A.
Assay [3] is described as follows: binders of probe aFGF2 on microarray, primary screen, stem cell growth factor project, biochemical, small-molecule microarray, fluorescence 635/667 (AID 1067).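 Further: measures binding of biotinylated aFGF2 protein to printed compounds on slides; z-score merges feature fluorescence and signal-to-noise across triplicate slides.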 The conditions noted are these: higher = more signal.
Assay [4] can be described thus: binders of probe aFGF10 on microarray, primary screen, stem cell growth factor project, biochemical, small-molecule microarray, fluorescence 635/667 (AID 1071).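 Further: score merges 667 nm spot intensity and signal to noise from triplicate slides.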 The note with it: higher = more signal.
Assay [5] concerns the target Neurogenic locus notch homolog protein 2 (Homo sapiens) (UniProt Q04721). Put plainly: Notch2 binders on small-molecule microarrays, primary screen, biochemical, small-molecule microarray, 635 nm fluorescence, stem cell growth factors (AID 1073). The note with it: Notch2 binding, higher = more signal.
In assay [6] the target is Pro-neuregulin-1, membrane-bound isoform (Homo sapiens) (UniProt Q02297). The assay can be described thus: NRG1 binders on small-molecule microarrays, primary screen, psychiatric disease protein project, biochemical, small-molecule microarray, fluorescence 635/667 (AID 1075).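 Further: score combines 667 nm spot fluorescence with signal to noise.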 The conditions noted are these: NRG1 binding, 635 nm fluorescence, higher = more signal.
Pro-neuregulin-1, membrane-bound isoform (Homo sapiens), sequence (Q02297 whole entry, looked up, the tested form may be a part, canonical isoform): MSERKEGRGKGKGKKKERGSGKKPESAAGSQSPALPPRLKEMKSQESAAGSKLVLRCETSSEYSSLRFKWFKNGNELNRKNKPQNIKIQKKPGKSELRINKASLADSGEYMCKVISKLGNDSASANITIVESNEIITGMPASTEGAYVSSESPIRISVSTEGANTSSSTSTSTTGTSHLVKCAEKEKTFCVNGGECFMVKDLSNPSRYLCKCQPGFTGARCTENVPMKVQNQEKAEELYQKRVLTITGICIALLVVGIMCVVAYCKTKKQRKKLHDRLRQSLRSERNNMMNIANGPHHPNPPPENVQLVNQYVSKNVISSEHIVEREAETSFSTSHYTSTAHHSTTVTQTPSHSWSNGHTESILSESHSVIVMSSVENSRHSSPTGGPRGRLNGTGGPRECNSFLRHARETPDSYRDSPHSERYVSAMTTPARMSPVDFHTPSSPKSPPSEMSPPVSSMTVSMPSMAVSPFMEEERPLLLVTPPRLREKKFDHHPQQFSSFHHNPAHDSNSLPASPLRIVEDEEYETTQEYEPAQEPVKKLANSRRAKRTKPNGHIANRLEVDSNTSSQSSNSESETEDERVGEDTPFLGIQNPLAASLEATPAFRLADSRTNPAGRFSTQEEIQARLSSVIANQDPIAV
The subject of assay [7] is Neuregulin-1 EGF-like domain. Put plainly: binders of neuregulin-1 EGF-like domain, primary screen, biochemical, small-molecule microarray, 635 nm fluorescence (AID 1081).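 Further: binding of the protein to compounds printed on small-molecule microarray slides.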 The conditions noted are these: small-molecule microarray binding, higher = more signal.
A short description of assay [8]: FRG1 promoter luciferase signal modulators, primary screen, FRG1 inhibition for FSHD, cell-based, C2C12 myotubes, firefly/Renilla luciferase, luminescence (AID 1084). The note with it: higher = more signal, called active from +8 up or from −8 down.
Assay [9] in a line: binders of probe aFST on microarray, primary screen, stem cell growth factor project, biochemical, small-molecule microarray, fluorescence 635/667 (AID 1086).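 Further: score merges 667 nm fluorescence with signal-to-noise of each printed compound spot.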 The conditions noted are these: higher = more signal.
Assay [10] can be described thus: binders of probe aHhip on microarray, primary screen, stem cell growth factor project, biochemical, small-molecule microarray, fluorescence 635/667 (AID 1087).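 Further: score merges spot fluorescence at 667nm with spot signal to noise ratio.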 The note with it: higher = more signal.

SMILES strings stand for the structures. Activity calls are given as the source filed them.

Neurogenic locus notch homolog protein 2 (Homo sapiens), sequence (Q04721 whole entry, looked up, canonical isoform): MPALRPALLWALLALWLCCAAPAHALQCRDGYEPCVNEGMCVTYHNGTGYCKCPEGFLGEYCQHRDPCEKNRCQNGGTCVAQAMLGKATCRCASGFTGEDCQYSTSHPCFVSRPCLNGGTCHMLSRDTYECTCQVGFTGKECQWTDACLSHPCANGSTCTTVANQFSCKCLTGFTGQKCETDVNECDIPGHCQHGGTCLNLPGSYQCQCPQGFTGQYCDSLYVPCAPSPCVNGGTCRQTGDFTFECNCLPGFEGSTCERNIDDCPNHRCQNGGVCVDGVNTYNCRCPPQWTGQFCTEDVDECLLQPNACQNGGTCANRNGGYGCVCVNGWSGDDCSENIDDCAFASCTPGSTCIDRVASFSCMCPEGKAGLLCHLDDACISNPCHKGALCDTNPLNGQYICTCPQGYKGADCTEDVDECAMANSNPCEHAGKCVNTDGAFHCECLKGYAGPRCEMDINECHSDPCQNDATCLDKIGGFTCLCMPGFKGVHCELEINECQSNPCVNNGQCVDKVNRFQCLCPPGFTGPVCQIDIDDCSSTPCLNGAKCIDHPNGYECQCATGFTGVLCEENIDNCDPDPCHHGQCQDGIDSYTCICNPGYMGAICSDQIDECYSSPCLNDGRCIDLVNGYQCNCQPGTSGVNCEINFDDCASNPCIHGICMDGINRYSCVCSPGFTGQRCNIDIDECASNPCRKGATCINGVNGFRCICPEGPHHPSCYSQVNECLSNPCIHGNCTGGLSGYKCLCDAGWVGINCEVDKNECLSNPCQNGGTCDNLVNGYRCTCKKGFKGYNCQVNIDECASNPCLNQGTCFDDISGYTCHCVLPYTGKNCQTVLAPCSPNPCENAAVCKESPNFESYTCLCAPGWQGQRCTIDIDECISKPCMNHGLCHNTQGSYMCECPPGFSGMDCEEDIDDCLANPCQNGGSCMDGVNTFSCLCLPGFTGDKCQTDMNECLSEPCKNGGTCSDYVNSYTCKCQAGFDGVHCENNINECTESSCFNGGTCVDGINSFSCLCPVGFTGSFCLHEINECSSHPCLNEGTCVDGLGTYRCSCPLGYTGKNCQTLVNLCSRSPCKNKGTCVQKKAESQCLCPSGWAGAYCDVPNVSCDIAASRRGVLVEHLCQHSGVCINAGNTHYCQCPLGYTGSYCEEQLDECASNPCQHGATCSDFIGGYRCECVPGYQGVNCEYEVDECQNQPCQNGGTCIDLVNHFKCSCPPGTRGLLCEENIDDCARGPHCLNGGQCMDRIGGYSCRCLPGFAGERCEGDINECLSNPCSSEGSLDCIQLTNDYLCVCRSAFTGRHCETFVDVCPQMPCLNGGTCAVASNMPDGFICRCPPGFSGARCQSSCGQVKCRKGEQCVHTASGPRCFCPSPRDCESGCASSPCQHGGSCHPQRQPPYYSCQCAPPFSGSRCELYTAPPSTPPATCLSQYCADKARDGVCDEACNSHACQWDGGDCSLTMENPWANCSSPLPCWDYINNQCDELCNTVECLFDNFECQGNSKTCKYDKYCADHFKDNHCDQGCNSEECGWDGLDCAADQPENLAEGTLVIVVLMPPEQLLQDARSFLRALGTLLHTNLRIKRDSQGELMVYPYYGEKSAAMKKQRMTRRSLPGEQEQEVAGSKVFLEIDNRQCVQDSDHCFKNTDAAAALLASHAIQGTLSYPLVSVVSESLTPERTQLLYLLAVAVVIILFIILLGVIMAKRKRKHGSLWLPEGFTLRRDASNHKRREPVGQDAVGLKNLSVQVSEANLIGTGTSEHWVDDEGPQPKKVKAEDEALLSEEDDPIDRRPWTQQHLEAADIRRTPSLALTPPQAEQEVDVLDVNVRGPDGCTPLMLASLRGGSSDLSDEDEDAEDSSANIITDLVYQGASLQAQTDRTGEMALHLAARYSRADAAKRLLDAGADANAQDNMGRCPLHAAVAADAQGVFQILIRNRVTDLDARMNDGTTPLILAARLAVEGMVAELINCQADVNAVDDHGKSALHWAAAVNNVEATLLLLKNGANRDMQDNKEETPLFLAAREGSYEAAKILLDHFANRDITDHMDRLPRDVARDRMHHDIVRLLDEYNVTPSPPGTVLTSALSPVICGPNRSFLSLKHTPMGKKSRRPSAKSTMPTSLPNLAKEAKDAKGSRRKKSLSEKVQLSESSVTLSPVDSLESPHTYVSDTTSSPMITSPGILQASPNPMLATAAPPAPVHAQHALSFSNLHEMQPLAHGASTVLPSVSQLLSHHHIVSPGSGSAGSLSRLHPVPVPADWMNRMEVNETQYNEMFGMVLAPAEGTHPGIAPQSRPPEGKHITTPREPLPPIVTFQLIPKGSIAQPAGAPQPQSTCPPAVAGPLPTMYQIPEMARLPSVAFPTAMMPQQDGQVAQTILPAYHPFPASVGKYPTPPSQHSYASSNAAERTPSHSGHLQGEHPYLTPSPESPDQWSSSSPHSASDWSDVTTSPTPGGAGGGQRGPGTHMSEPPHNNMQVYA

`O=C1O[C@@H](c2ccccc2)[C@@H](c2ccccc2)N2[C@@H](c3ccc(OCCO)cc3)[C@]3(C(=O)Nc4ccc(C#CCCO)cc43)[C@@H](C(=O)O)[C@H]12`: the composite z-score in [1] is 1.47; in [2], 0.431; in assay [3], 0.213; in assay [4], 0.749; in assay [5] it was 0.882; in [6] it was 1.46. For the same compound, the composite z-score is 1.24 in assay [7], 1.9 in [9] and 0.102 in assay [10]. Besides, the z-score in assay [8] was -1.75 (inactive).
Regarding `CC(C)C[C@@H]1NC(=O)[C@@H]2C[C@H](C(=O)NCCCCCCNC(=O)CS)[C@H](c3cccc(OCCO)c3)N2C1=O`, the composite z-score in assay [1] is -0.514; in assay [2], 1.05; in [3], 0.0379; in assay [4], 0.968; in [5], 1.34; in [6], 1.21. For the same compound, the composite z-score in assay [7] is 1.39; in [9], 0.756; in assay [10], -0.069. Moreover, the z-score in assay [8] was 0.509 (inactive).
Regarding `COc1cc(CO)cc(I)c1O[C@H]1C=C(C(=O)NCCO)C[C@@H]2O[C@H]12`, the composite z-score in assay [1] was 0.167; in assay [2], 0.622; in [3], -0.111; in assay [4], 0.251; in assay [5], 0.864; in assay [6], 0.366. Also, the composite z-score is 1.46 in assay [7], 0.164 in [9] and -0.199 in assay [10]. Moreover, the z-score in [8] is -1.44 (inactive).
With `Cc1ccc(N2C(=O)c3ccccc3[C@](C)(C(=O)NCCCN(C)C)[C@@H]2c2ccc(CO)cc2)nc1`, the composite z-score is 0.908 in [1]; -0.109 in [2]; -0.1 in assay [3]; -0.436 in assay [4]; -0.676 in [5]; -0.114 in [6]. Moreover, the composite z-score was 0.582 in assay [7], 0.423 in assay [9] and -0.236 in assay [10]. The z-score in assay [8] is 1.36 (inactive).
For the compound `CC(C)C[C@H]1NC(=O)C([C@@H](C)OCc2ccccc2)NC(=O)[C@@]23C(=O)N[C@@H](Cc4ccccc4)C2[C@H](C)[C@@]2(C)O[C@H]2C3/C=C/C/C=C\CNC1=O` (stereo not given in full), the composite z-score is -0.61 in assay [1]; 0.583 in [2]; -0.0712 in assay [3]; 0.775 in assay [4]; 0.831 in assay [5]; 1.21 in assay [6]. Further, the composite z-score is 1.06 in assay [7], 0.517 in assay [9] and 3.36 in [10]. Besides, the z-score in assay [8] is 2.71 (inactive).
For `CC(C)C(=C=CC[C@H](O)c1ccccc1OCCO)C[C@H](O)COCc1ccccc1`, the composite z-score in [1] was -0.322; in assay [2] it was -0.0849; in [3], -0.136; in [4], 0.483; in assay [5], -0.284; in assay [6] it was 0.294. Also, the composite z-score in [7] is 0.767; in assay [9] it was -0.064; in assay [10], -0.0994. For the same compound, the z-score in [8] is -0.843 (inactive).
In the case of `COc1cc(C(O)C2C=CC3C(=O)N(c4ccccc4)C(=O)C3N2Nc2ccccc2F)cc(OC)c1OC` (stereo not given), the composite z-score in assay [1] was -0.0643; in assay [2] it was 0.155; in assay [3] it was 0.0253; in [4], 0.935; in assay [5], 1.64; in assay [6], 1.93. Moreover, the composite z-score in assay [7] amounted to 1.29; in [9], 0.612; in [10], 0.252. In [8], the z-score is 1.26 (inactive).
`[N-]=[N+]=Nc1ccccc1[C@@H]1OC(c2ccc(OCCCO)cc2)=N[C@]1(CCS(=O)(=O)c1ccccc1)C(=O)NCC(O)CO` (stereo not given in full): the composite z-score was 0.158 in assay [1]; 0.372 in assay [2]; -0.0125 in assay [3]; 0.0835 in assay [4]; 0.209 in [5]; 1.05 in assay [6]. The composite z-score in [7] stood at 1.21; in assay [9] it was 0.283; in assay [10], 0.0401. For the same compound, the z-score in assay [8] was -0.463 (inactive).
Take `CC=CC(O)C1C=CC2C(=O)NC(=O)C2N1Nc1ccc(Cl)cc1Cl` (stereo not given): the composite z-score in assay [1] is 0.389; in assay [2], 0.453; in [3] it was -0.0074; in assay [4], 0.647; in assay [5] it was 0.662; in assay [6], 1.01. Moreover, the composite z-score is 0.669 in assay [7], 0.114 in [9] and -0.0645 in assay [10]. For the same compound, the z-score in assay [8] is 0.035 (inactive).
On to `COc1ccc([Si](C)(C)[C@@H]2[C@@H](CC(=O)N3Cc4ccccc4C[C@H]3CO)O[C@]3(C(=O)N(Cc4ccc(N5CCOC5=O)cc4)c4ccccc43)[C@H]2C)cc1`, for which the composite z-score was -0.169 in assay [1]; 0.669 in assay [2]; -0.178 in assay [3]; 0.284 in assay [4]; 0.405 in assay [5]; 1 in assay [6]. The composite z-score worked out at 1.09 in assay [7], 0.27 in [9] and 0.0274 in assay [10]. Further, in assay [8], the z-score was -2.85 (inactive).
For the compound `COC(=O)C[C@H]1O[C@@]2(C[C@@H]1[Si](C)(C)C)C(=O)N(C)c1ccccc12`, the composite z-score was -0.469 in [1]; 0.105 in [2]; -0.129 in assay [3]; 0.487 in assay [4]; 0.833 in [5]; 0.22 in [6]. The composite z-score in assay [7] is 0.672; in [9] it was 0.607; in assay [10], -0.0645. Besides, the z-score in assay [8] is -0.933 (inactive).
As to `COC(=O)C1=CC(CCCO)=CC(c2cccs2)N(Cc2cc3c(cc2Br)OCO3)C=C1C(=O)OC` (stereo not given), the composite z-score in assay [1] is 0.0066; in [2], 0.951; in [3] it was 0.0931; in assay [4], 1.02; in assay [5], 1.27; in [6] it was 1.66. The values for the composite z-score in assay [7], in assay [9] and in assay [10] were 1.33, 0.182 and 0.0972, respectively. The z-score in assay [8] is -2.18 (inactive).
As to `C=CCC(OC(C)=O)[C@@H]1[C@@H](N(Cc2cc3ccccc3o2)C(=O)c2cccc3ccccc23)c2cc(OCCCO)ccc2N1C(=O)c1ccc2ccccc2n1` (stereo not given in full), the composite z-score in [1] was 1.68; in [2], 0.27; in assay [3], -0.116; in assay [4], 0.0823; in assay [5], 0.16; in [6], -0.0193. For the same compound, the composite z-score in [7] is -0.112; in [9], -0.061; in assay [10], -0.125. Moreover, in [8], the z-score is -1.53 (inactive).
For the compound `COc1ccc(CCNC(=O)[C@@H]2c3ccccc3C(=O)N(Cc3ccccc3OC)[C@H]2c2ccc(CO)cc2)cc1`, the composite z-score was -0.26 in assay [1]; 0.678 in [2]; 0.0021 in assay [3]; 0.131 in assay [4]; 1.03 in assay [5]; 1.29 in [6]. In addition, the composite z-score in assay [7] was 1.31; in assay [9], 0.428; in [10], -0.266. In assay [8], the z-score is -2.5 (inactive).
As for `CC(C)OC(=O)CC(=O)CC(O)c1cccc([N+](=O)[O-])c1` (stereo not given), the composite z-score was 0.62 in [1]; 1.22 in assay [2]; -0.0028 in [3]; 0.376 in [4]; 0.546 in assay [5]; 0.334 in [6]. The composite z-score in assay [7] is 0.947; in [9], 0.815; in assay [10], -0.305. Also, the z-score in assay [8] is -1 (inactive).
As for `O=C1C[C@@](C(=O)NCc2ccccc2)(c2ccc([N+](=O)[O-])cc2)[C@@H](c2ccc(CO)cc2)N1C1CCCCC1`, the composite z-score in assay [1] was -0.709; in [2], 0.858; in assay [3], -0.101; in [4] it was 0.104; in [5], 0.324; in [6], 1.4. In addition, the results for the composite z-score in [7], in [9] and in assay [10] were 1.31, 0.117 and -0.158, respectively. Moreover, in assay [8], the z-score was -1.47 (inactive).
In the case of `COC(=O)[C@]1(CCC(=O)OC(C)(C)C)N=C(c2ccc(OCCCO)cc2)O[C@@H]1c1ccccc1N=[N+]=[N-]`, the composite z-score was 0.375 in [1]; -0.135 in assay [2]; -0.132 in assay [3]; 0.171 in [4]; 0.552 in assay [5]; 0.623 in assay [6]. In addition, the composite z-score in assay [7] is 0.908; in assay [9], 0.219; in assay [10] it was -0.484. In assay [8], the z-score is 2.96 (inactive).
Consider `CCOC(=O)C1=C[C@@H](C(C)(C)C)N(S(=O)(=O)c2ccc(C)cc2)[C@H]1c1ccc(C#N)cc1`, for which the composite z-score in assay [1] is 0.116; in [2] it was 0.255; in assay [3], -0.0181; in assay [4] it was 0.707; in assay [5] it was 1.35; in assay [6], 1.32. Besides, the composite z-score in assay [7] was 1.22; in assay [9] it was 0.313; in assay [10] it was 0.144. Also, the z-score in assay [8] is -0.793 (inactive).
As to `CCCN1C(=O)[C@@]2(c3ccc([N+](=O)[O-])cc3)CC(=O)N(CC34CC5CC(CC(C5)C3)C4)[C@@H]2c2ccc(CO)cc21`, the composite z-score in assay [1] is 0.402; in [2], -0.519; in assay [3] it was -0.165; in [4], -0.046; in assay [5] it was -0.421; in assay [6], 0.0413. Besides, the composite z-score is -0.58 in [7], -0.103 in assay [9] and -0.213 in assay [10]. Also, the z-score in assay [8] was 0.244 (inactive).
As to `[N-]=[N+]=Nc1ccccc1C[C@@]1(C(=O)NCC(O)CO)N=C(c2ccc(OCCCO)cc2)O[C@@H]1c1ccccc1` (stereo not given in full), the composite z-score in assay [1] is 0.134; in assay [2], -0.243; in assay [3], -0.073; in assay [4], 0.165; in assay [5], 0.513; in assay [6], 0.706. The composite z-score in [7] was 1.1; in [9], 0.146; in [10], -0.0994. In addition, the z-score in assay [8] is -2.46 (inactive).
`COc1ccc(C(=O)Nc2ccc3c(c2)[C@@]2(O[C@H](CCO)[C@@H]([Si](C)(C)c4ccc(OC)cc4)[C@@H]2C)C(=O)N3Cc2ccccc2)cc1`: the composite z-score in assay [1] was -0.122; in assay [2] it was 0.143; in [3], -0.0333; in assay [4], -0.0652; in assay [5] it was 0.562; in assay [6], 0.929. In addition, the composite z-score in assay [7] stood at 1.07; in [9] it was 0.154; in assay [10], 0.2. Moreover, in [8], the z-score is -3.68 (inactive).
